SMILES strings stand for the structures. Inconclusive results are not listed. The source made the active and inactive calls. The calls were made as follows, unless noted: active = hit-call score of the fitted dose curve at least 0.9, where 1 is the maximum; inactive = score below 0.9.

For orientation: AC50 means the midpoint of the concentration-response curve, whichever way the signal moves.

Assay [1] is described as follows: ATG_TAL_CIS: Attagene CIS-FACTORIAL HepG2 Assay for human TAL Basal Promoter (AID 2282966).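 Also: background control endpoint measuring basal TAL promoter reporter mRNA not a specific factor.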 The conditions noted are these: HepG2 Attagene cis-factorial TAL promoter reporter; actives raise or lower the signal. The method, boiled down:
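HepG2 cells were transiently transfected with promoter-driven multiplexed reporter units and dosed for 24 h. Reporter mRNA was measured by RT-PCR with capillary electrophoresis fluorescence; bidirectional fits used DMSO as baseline, serving as a background control.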

Assay [2] can be described thus: ATG_TGFb_CIS: Attagene CIS-FACTORIAL HepG2 Assay for human Transforming Growth Factor (TGF) (AID 2282967). The note with it: HepG2 Attagene CIS TGFb reporter, mRNA transcription; actives raise or lower the signal. The method, boiled down:
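Transcript-level reporter readout: HepG2 transfectants, 24 h exposure, RNA to cDNA, reporter-specific PCR, fluorescent primer extension, capillary sizing against ROX standards. Gain- or loss-of-signal relative to DMSO.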

A short description of assay [3]: ATG_VDRE_CIS: Attagene CIS-FACTORIAL HepG2 Assay for human Vitamin D Receptor Element (VDRE) (AID 2282968). The note with it: HepG2 VDRE cis-reporter transcription, actives raise or lower the signal. In short, it runs like this: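 Cell-based multiplexed reporter format in human liver HepG2 cells, 24 h post-dose. Fluorescence from capillary electrophoresis of reporter cDNA gives the signal, with DMSO as negative control and baseline.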

In assay [4] the target is Nuclear receptor subfamily 1 group I member 3 (Homo sapiens) (UniProt Q14994). As to the kind of experiment: ATG_CAR_TRANS: Attagene TRANS-FACTORIAL HepG2 Assay for human Constitutive Androstane Receptor (CAR) (AID 2282969; active = hit-call score of the fitted dose curve at least 0.9, where 1 is the maximum;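 also: activators raise reporter mRNA above DMSO so AC50 marks induction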). The conditions noted are these: HepG2 Attagene TRANS-FACTORIAL CAR reporter. The method, boiled down:
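HepG2 cells transiently transfected with GAL4-UAS reporter units; TRANS format reads activity of exogenous chimeric NR-Gal4 protein. After 24 h dosing, reporter mRNA quantified by RT-PCR, 6-FAM labelling and capillary electrophoresis; gain of signal fitted against DMSO.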

In assay [5] the target is X-box-binding protein 1 (Homo sapiens) (UniProt P17861). The assay is described as follows: ATG_Xbp1_CIS: Attagene CIS-FACTORIAL HepG2 Assay for human X-box Binding Protein 1 (XBP1) (AID 2282972). The note with it: HepG2 XBP1 cis-element reporter, Attagene multiplex; actives raise or lower the signal. The method, boiled down:
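Fluorescence-labelled cDNA fragments from reporter transcripts, separated by capillary electrophoresis, give the signal. Source: HepG2 cells transfected with promoter-driven reporter units, harvested 24 h post-dose. DMSO served as reference for bidirectional curve fitting.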

The nature of assay [6]: ATG_M_19_TRANS: Attagene TRANS-FACTORIAL HepG2 Assay for M19 Transcription Factor (Internal Marker) (AID 2282974; active = hit-call score of the fitted dose curve at least 0.9, where 1 is the maximum). The conditions noted are these: HepG2 Attagene TRANS-FACTORIAL M19 internal marker reporter. In short, it runs like this:
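24 h chemical exposure of transiently transfected HepG2 (MRTU library). RNA → oligo(dT) RT → PCR → 6-FAM labelling → HpaI cut → CE fluorescence. Positive-direction fit vs DMSO baseline; background internal-marker readout.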

Assay [7] deals with Estrogen-related receptor gamma (Homo sapiens) (UniProt P62508). As to the kind of experiment: ATG_ERRg_TRANS: Attagene TRANS-FACTORIAL HepG2 Assay for human Estrogen-Related Receptor gamma (ERRg) (AID 2282977; active = hit-call score of the fitted dose curve at least 0.9, where 1 is the maximum;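 also: hits increase reporter signal over DMSO so potencies reflect activators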). The note with it: HepG2 Attagene TRANS reporter, ERRg transactivation. The method, boiled down:
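Transient HepG2 transfectants, 24 h compound exposure, GAL4-UAS reporter mRNA by RT-PCR/6-FAM labelling/capillary electrophoresis; positive direction vs DMSO.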

Assay [8] in a line: ATG_M_32_TRANS: Attagene TRANS-FACTORIAL HepG2 Assay for M32 Transcription Factor (Internal Marker) (AID 2282984; active = hit-call score of the fitted dose curve at least 0.9, where 1 is the maximum). The note with it: HepG2 Attagene TRANS M32 internal marker reporter. The method, boiled down: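 Capillary electrophoresis of 6-FAM-labelled reporter fragments gives the signal; data fitted for gain over DMSO negative control. Source: HepG2 cells bearing transient multiple reporter transcription units, 24 h exposure.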

Assay [9] has as its target Nuclear respiratory factor 1 (Homo sapiens) (UniProt Q16656). The assay is described as follows: ATG_NRF1_CIS: Attagene CIS-FACTORIAL HepG2 Assay for human Nuclear Respiratory Factor 1 (NRF1) Orphan Gene (AID 2282987). The note with it: HepG2 NRF1 cis-element reporter, Attagene multiplex; actives raise or lower the signal. The method, boiled down:
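Endogenous NRF1-driven reporter transcription measured in transiently transfected human HepG2 liver cells. Readout: reporter mRNA by RT-PCR and capillary electrophoresis with fluorescence detection, 24 h post-dosing. Gain or loss of signal fitted relative to DMSO baseline.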

Assay [10] in a line: ATG_NFI_CIS: Attagene CIS-FACTORIAL HepG2 Assay for human Nuclear Factor I (NFI) (AID 2282989). The conditions noted are these: HepG2 cis-regulatory reporter, NFI response element transcription; actives raise or lower the signal. The method, boiled down: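 After transient transfection of HepG2 with cis-promoter reporter constructs and 24 h dosing, RNA is reverse-transcribed, amplified, 6-FAM end-labelled and HpaI-digested before capillary analysis. Bidirectional curve fitting against DMSO.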

In assay [11] the target is Bile acid receptor (Homo sapiens) (UniProt Q96RI1). The assay is described as follows: ATG_FXR_TRANS: Attagene TRANS-FACTORIAL HepG2 Assay for Farnesoid X Receptor (FXR) (AID 2282979; active = hit-call score of the fitted dose curve at least 0.9, where 1 is the maximum;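 also: hits raise reporter mRNA above DMSO so AC50 marks FXR activation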). The note with it: HepG2 Attagene TRANS FXR-GAL4 reporter transcription. The method, boiled down:
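HepG2 cells transiently transfected with reporter constructs in which a chimeric FXR-GAL4 protein drives a GAL4-UAS reporter; 24 h compound exposure. Reporter mRNA measured by RT-PCR, FAM labelling, HpaI digestion and capillary electrophoresis; gain-of-signal versus DMSO.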

Assay [12] deals with Oxysterols receptor LXR-alpha (Homo sapiens) (UniProt Q13133). The assay is described as follows: ATG_LXRa_TRANS: Attagene TRANS-FACTORIAL HepG2 Assay for human Liver X Receptor alpha (LXRa) (AID 2282980; active = hit-call score of the fitted dose curve at least 0.9, where 1 is the maximum). The note with it: HepG2 Attagene TRANS reporter, LXRa transactivation. The method, boiled down: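 HepG2 cells were transiently transfected with multiplexed reporter units driven by chimeric LXRa–GAL4 fusion proteins, then dosed for 24 h. Reporter mRNA was quantified by RT-PCR, fluorescent labelling and capillary electrophoresis; gain of signal fitted against DMSO baseline.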
Sequence of Oxysterols receptor LXR-alpha (Homo sapiens) (Q13133 whole entry, looked up, the tested form may be a part): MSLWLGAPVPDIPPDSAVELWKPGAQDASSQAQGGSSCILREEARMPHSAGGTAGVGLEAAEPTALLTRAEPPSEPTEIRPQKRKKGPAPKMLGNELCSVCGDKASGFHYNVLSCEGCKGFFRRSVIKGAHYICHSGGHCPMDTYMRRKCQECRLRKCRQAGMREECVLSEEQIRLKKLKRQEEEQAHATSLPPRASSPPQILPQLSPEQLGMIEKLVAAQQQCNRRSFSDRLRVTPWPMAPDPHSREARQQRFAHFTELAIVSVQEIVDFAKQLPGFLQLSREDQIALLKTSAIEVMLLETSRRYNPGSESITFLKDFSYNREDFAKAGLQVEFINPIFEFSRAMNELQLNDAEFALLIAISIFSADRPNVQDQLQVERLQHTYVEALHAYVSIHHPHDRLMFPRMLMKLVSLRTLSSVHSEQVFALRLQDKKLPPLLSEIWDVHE

For assay [13], the target named is Oxysterols receptor LXR-beta (Homo sapiens) (UniProt P55055). As to the kind of experiment: ATG_LXRb_TRANS: Attagene TRANS-FACTORIAL HepG2 Assay for human Liver X Receptor beta (LXRb) (AID 2282981; active = hit-call score of the fitted dose curve at least 0.9, where 1 is the maximum). The conditions noted are these: HepG2 Attagene TRANS GAL4-LXRb reporter, mRNA. The method, boiled down:
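Gain-of-signal mRNA reporter endpoint, DMSO as negative control. Transiently transfected HepG2 cells carrying the NR-Gal4 chimera and GAL4-UAS reporter units were treated 24 h; transcripts quantified by RT-PCR and capillary electrophoresis fluorescence.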

Assay [14] is described as follows: ATG_M_06_TRANS: Attagene TRANS-FACTORIAL HepG2 Assay for M06 Transcription Factor (Internal Marker) (AID 2282983; active = hit-call score of the fitted dose curve at least 0.9, where 1 is the maximum). The conditions noted are these: HepG2 Attagene TRANS M06 internal marker reporter. The method, boiled down:
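HepG2 cells transiently transfected with multiplexed GAL4-UAS reporter transcription units; after 24 h compound exposure, reporter mRNA measured by RT-PCR, FAM-labelled primer extension, HpaI digestion and capillary electrophoresis. Gain-of-signal fitted versus DMSO baseline; background control readout.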

Assay [15] has as its target Myc proto-oncogene protein (Homo sapiens) (UniProt P01106). The assay is described as follows: ATG_Myc_CIS: Attagene CIS-FACTORIAL HepG2 Assay for human Myelocytomatosis (Myc) Proto-Oncogene Transcription Factor (AID 2282990). The note with it: HepG2, Attagene cis-reporter transcription factor activity; actives raise or lower the signal. The method, boiled down: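 Fluorescence intensity of reporter-specific cDNA fragments, separated by capillary electrophoresis, gives the signal. Transfected HepG2 cells carrying cis-promoter reporter constructs are incubated with compound for 24 h; DMSO serves as baseline.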

Assay [16] is described as follows: ATG_GAL4_TRANS: Attagene TRANS-FACTORIAL HepG2 Assay for GAL4 (Internal Marker) (AID 2282976; active = hit-call score of the fitted dose curve at least 0.9, where 1 is the maximum). The note with it: HepG2 Attagene TRANS GAL4 internal marker reporter. The method, boiled down: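 HepG2 cells transiently transfected with multiplexed GAL4-UAS reporter constructs were dosed for 24 h. Reporter mRNA was measured by RT-PCR, 6-FAM primer extension, HpaI digestion and capillary electrophoresis, and gain of signal was fitted relative to DMSO.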

Assay [17] concerns the target Glucocorticoid receptor (Homo sapiens) (UniProt P04150). As to the kind of experiment: ATG_GR_TRANS: Attagene TRANS-FACTORIAL HepG2 Assay for human Glucocorticoid Receptor (GR) (AID 2282978; active = hit-call score of the fitted dose curve at least 0.9, where 1 is the maximum;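 also: activators score as hits since higher reporter transcript over DMSO is fitted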). The note with it: HepG2 Attagene TRANS GR reporter, mRNA transcription. In short, it runs like this:
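Transient MRTU transfection of HepG2 (GAL4-UAS reporters, exogenous NR-GAL4 chimeras), 24 h dosing. Readout: reporter transcript via RT-PCR + capillary electrophoresis fluorescence. Positive direction vs DMSO baseline.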

Assay [18] addresses Transcriptional activator Myb (Homo sapiens) (UniProt P10242). As to the kind of experiment: ATG_Myb_CIS: Attagene CIS-FACTORIAL HepG2 Assay for human Myeloblastosis (Myb) Proto-Oncogene Transcription Factor (AID 2282986). The note with it: HepG2 Attagene CIS-FACTORIAL Myb reporter transcription; actives raise or lower the signal. The method, boiled down:
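HepG2, transient MRTU transfection (cis-element promoters, endogenous TF activity), 24 h compound exposure. Readout: reporter mRNA via RT-PCR, 6-FAM labeling, HpaI digest, capillary electrophoresis. Gain/loss fit vs DMSO.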

Sequence of X-box-binding protein 1 (Homo sapiens) (P17861 whole entry, looked up, the tested form may be a part): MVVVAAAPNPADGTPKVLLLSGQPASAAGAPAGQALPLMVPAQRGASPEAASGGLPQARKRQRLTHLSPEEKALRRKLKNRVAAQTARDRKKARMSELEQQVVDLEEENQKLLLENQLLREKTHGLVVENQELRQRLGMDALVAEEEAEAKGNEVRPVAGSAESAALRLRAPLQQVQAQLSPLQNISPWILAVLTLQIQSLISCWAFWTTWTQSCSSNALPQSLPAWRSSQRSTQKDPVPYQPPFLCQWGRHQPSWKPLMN
Sequence of Myc proto-oncogene protein (Homo sapiens) (P01106 whole entry, looked up, the tested form may be a part): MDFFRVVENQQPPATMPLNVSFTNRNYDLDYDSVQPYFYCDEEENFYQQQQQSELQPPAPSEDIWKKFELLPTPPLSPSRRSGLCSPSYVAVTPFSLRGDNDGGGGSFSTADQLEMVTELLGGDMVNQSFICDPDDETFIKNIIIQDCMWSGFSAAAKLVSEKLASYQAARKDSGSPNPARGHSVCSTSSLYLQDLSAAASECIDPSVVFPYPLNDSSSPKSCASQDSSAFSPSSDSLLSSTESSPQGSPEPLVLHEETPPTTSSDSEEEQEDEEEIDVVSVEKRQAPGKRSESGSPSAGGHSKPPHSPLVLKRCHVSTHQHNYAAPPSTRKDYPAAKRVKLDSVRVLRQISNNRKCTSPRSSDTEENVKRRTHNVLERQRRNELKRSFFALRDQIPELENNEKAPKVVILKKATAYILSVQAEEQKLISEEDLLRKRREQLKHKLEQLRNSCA
Sequence of Nuclear receptor subfamily 1 group I member 3 (Homo sapiens) (Q14994 whole entry, looked up, the tested form may be a part): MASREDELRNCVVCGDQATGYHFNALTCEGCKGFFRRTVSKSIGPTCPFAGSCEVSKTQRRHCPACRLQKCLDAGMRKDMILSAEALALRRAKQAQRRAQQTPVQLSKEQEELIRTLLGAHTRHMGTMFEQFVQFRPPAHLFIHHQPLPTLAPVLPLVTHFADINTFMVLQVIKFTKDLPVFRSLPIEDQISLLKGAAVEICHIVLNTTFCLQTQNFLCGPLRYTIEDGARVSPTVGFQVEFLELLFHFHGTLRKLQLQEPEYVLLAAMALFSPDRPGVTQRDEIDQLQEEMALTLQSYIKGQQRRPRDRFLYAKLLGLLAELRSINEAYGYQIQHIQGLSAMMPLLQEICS
Sequence of Nuclear respiratory factor 1 (Homo sapiens) (Q16656 whole entry, looked up): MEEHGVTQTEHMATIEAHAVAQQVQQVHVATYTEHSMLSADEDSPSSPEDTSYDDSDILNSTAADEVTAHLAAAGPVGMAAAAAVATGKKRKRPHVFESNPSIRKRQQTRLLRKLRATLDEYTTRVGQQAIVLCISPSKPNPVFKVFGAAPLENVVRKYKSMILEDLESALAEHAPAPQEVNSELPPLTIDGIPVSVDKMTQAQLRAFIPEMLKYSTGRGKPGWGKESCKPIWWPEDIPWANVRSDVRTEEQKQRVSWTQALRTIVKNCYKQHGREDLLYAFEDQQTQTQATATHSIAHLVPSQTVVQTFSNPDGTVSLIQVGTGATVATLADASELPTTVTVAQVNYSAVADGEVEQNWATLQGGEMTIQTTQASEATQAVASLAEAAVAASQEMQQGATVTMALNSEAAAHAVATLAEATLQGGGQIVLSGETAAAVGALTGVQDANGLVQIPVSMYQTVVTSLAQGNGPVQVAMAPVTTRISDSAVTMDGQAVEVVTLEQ
Sequence of Oxysterols receptor LXR-beta (Homo sapiens) (P55055 whole entry, looked up, the tested form may be a part): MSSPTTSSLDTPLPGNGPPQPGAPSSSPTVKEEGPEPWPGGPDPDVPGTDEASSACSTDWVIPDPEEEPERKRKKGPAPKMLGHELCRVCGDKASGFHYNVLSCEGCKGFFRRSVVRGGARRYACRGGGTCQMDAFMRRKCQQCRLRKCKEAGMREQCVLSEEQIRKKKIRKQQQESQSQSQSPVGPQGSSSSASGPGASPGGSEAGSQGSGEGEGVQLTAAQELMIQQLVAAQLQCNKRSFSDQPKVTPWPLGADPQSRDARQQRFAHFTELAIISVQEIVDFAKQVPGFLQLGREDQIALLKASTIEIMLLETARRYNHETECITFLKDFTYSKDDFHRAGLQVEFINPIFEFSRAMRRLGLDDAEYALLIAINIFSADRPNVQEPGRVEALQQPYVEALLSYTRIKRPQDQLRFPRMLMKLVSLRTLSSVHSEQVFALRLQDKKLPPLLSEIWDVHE
Sequence of Transcriptional activator Myb (Homo sapiens) (P10242 whole entry, looked up): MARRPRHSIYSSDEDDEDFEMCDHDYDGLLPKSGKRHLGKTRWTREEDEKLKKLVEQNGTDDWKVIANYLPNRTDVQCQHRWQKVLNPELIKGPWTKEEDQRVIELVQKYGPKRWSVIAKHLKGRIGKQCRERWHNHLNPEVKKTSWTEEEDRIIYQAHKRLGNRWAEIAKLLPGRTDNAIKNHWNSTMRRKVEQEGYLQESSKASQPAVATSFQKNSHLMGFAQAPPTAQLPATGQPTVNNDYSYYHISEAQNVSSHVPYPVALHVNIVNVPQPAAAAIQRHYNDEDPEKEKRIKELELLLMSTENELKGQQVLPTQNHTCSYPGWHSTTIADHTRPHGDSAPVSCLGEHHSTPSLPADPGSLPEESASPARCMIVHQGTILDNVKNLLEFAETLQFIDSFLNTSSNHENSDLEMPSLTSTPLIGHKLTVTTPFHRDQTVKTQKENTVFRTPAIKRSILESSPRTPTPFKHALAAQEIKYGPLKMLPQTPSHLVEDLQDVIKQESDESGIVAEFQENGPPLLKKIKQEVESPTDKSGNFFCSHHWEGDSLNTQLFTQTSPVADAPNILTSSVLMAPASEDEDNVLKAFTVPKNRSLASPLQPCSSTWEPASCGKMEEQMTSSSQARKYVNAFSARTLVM
Sequence of Estrogen-related receptor gamma (Homo sapiens) (P62508 whole entry, looked up, the tested form may be a part): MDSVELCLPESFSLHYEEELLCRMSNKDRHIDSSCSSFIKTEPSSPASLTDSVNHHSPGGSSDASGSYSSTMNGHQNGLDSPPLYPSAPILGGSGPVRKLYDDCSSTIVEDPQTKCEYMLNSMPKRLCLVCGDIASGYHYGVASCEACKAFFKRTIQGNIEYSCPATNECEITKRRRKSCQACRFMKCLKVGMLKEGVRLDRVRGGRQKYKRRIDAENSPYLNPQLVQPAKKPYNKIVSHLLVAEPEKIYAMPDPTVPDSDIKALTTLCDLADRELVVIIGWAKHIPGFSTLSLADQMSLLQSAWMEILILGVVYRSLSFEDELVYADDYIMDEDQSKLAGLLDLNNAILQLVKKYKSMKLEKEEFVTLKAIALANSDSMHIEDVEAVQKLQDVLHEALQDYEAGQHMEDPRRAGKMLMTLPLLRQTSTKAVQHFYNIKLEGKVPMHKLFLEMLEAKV
Sequence of Glucocorticoid receptor (Homo sapiens) (P04150 whole entry, looked up, the tested form may be a part): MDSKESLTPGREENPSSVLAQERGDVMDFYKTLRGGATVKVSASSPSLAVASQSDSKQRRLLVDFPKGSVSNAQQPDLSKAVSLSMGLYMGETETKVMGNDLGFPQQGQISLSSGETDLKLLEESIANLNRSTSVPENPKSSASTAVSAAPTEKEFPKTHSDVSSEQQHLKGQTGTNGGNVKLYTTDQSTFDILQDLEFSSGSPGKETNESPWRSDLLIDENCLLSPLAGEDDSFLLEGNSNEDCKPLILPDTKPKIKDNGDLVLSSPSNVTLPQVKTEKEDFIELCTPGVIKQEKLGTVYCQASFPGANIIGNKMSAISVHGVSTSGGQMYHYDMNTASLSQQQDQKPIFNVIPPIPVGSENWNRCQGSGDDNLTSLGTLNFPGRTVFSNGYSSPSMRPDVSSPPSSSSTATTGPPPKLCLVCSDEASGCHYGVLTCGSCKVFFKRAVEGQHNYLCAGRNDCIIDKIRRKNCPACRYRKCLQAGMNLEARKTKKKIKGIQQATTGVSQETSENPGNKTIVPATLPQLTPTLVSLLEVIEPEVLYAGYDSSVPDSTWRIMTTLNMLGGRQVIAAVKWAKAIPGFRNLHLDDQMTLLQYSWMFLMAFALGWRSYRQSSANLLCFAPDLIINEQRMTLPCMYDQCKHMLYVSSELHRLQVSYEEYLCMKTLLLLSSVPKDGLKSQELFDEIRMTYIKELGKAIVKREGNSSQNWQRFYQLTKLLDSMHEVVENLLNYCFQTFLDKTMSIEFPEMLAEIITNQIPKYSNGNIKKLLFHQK
Sequence of Bile acid receptor (Homo sapiens) (Q96RI1 whole entry, looked up, the tested form may be a part): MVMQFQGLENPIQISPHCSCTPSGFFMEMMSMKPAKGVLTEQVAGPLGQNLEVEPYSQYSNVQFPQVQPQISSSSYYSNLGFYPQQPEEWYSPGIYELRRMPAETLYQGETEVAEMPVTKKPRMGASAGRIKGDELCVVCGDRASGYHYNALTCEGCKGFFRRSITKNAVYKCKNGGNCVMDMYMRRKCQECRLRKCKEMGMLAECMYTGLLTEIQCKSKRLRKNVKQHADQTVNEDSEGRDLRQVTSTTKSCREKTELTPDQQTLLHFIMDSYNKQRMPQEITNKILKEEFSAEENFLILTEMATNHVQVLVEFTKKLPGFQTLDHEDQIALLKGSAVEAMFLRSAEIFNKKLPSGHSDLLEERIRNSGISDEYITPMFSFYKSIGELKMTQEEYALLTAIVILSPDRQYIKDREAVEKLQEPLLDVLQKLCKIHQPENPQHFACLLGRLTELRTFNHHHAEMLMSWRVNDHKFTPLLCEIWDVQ

For the compound `CCOC(=O)COc1ccc2c(c1)CC(NCC(O)c1cccc(Cl)c1)CC2` (centres undefined), the compound was classed as inactive in [1], in assay [2], in assay [3], in [4], in [5] and in assay [6]. The compound was classed as inactive in assay [7], in [8], in [9] and in [10].
As to `CCc1cc(SCc2sc(-c3ccc(C(F)(F)F)cc3)nc2CN2CCN(c3ccc(OC)cc3)CC2)ccc1OCC(=O)O`, the result in assay [1], in assay [2], in assay [4], in assay [7], in assay [11] and in [12] was inactive. In addition, the outcome in assay [13], in [14], in assay [8], in assay [9], in assay [10] and in [15] was inactive. The AC50 in assay [3] is 16.5 µM (active); in assay [5], 8.03 µM (active).
On to `Nc1nc2ncc(CNc3ccc(C(=O)N[C@@H](CCC(=O)O)C(=O)O)cc3)nc2c(=O)[nH]1`, for which the result in assay [1], in assay [2], in [3], in [4], in [5] and in assay [6] was inactive. Also, the result in [16], in [17], in assay [12], in assay [13], in [9] and in assay [10] was inactive. Moreover, the call in [15] was inactive.
As to `O=C(OC[C@H]1O[C@@H](OC(=O)c2cc(O)c(O)c(OC(=O)c3cc(O)c(O)c(O)c3)c2)[C@H](OC(=O)c2cc(O)c(O)c(OC(=O)c3cc(O)c(O)c(O)c3)c2)[C@@H](OC(=O)c2cc(O)c(O)c(OC(=O)c3cc(O)c(O)c(O)c3)c2)[C@@H]1OC(=O)c1cc(O)c(O)c(OC(=O)c2cc(O)c(O)c(O)c2)c1)c1cc(O)c(O)c(OC(=O)c2cc(O)c(O)c(O)c2)c1`, the result in assay [1], in assay [2], in [3], in assay [4], in assay [5] and in assay [12] was inactive. The outcome in [13], in [14], in [18], in assay [9], in assay [10] and in assay [15] was inactive.
As for `C[C@](N)(Cc1ccc(O)c(O)c1)C(=O)O`, the result in assay [1], in [2], in [3], in [4], in assay [5] and in assay [14] was inactive. In addition, the compound was classed as inactive in assay [18], in assay [9], in [10] and in assay [15].

For the origin of these results see PubChem BioAssay (EPA / NIEHS).
